Source: PubChem BioAssay AID602281 (The Scripps Research Institute Molecular Screening Center, 2012)
Several values for one entry are separate records, joined by “and”; a condition that tells them apart may be missing. Equal entries are not always repeated. Screen size: about 360,000 compounds; about 2,900 (0.81%) were called active.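 Rule for the calls: active = inhibition above the mean inhibition across every tested compound plus 3 SD (cut at about 22% in these data); inactive = the rest.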 Shown is part of a subset that was picked to be rich in actives. Where a structure was tested more than once in an assay, its records may differ in their call.

Target: Perilipin-5 (Homo sapiens) + 1-acylglycerol-3-phosphate O-acyltransferase ABHD5 (Homo sapiens) (UniProt Q00G26+Q8WTS1)
Sequence (Q00G26 whole entry, looked up): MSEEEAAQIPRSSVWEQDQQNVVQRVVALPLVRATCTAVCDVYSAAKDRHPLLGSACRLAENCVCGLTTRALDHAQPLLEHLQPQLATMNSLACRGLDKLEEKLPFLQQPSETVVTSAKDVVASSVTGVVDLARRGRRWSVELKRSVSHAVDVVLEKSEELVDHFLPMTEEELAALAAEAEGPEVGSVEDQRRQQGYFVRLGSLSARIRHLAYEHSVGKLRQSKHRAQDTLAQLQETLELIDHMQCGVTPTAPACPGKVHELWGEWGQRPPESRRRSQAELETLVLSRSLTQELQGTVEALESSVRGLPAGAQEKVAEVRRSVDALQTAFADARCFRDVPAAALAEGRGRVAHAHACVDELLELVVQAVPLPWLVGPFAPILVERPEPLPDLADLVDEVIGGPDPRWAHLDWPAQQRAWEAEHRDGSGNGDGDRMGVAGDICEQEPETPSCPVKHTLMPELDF
Sequence (Q8WTS1 whole entry, looked up): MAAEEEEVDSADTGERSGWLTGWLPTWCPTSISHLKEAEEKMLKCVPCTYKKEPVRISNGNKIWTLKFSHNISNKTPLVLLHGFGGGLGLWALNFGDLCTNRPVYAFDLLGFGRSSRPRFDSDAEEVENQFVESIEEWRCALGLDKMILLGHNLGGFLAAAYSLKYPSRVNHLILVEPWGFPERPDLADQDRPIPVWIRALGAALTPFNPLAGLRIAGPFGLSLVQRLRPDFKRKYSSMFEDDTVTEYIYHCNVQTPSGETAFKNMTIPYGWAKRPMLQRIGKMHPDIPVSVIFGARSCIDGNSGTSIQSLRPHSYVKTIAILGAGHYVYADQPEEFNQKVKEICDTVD
Assay: blockers of ABHD5 binding to perilipin-5 – cell lysate, split luciferase complementation, luminescence, primary screen (AID 602281);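 note: 0% = DMSO only wells and the 100% control is not disclosed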
Details: Split G. princeps luciferase complementation, 4 h, at 4 µM, stronger effect = higher value

Row | Structure (SMILES) | inhibition
1 | COc1ccccc1CNC(=O)Cn1cc2c(n1)CCCC2 | 8.04% (inactive)
2 | c1ccc(CCc2ccccn2)cc1 | -3.97% (inactive)
3 | O=C(/C=C/c1ccc(Cl)cc1Cl)c1cccnc1 | 74.7% (active)
4 | COC(=O)c1c(C)oc2ccc(N(C(=O)Oc3ccccc3)S(=O)(=O)c3ccccc3)cc12 | -1.45% (inactive)
5 | CCC(=O)Nc1ccc(C(=O)CSc2nnc(CNc3ccc(Cl)cc3)o2)cc1OC | -15.2% (inactive)
6 | CC(C)(C)C(=O)N1CCC[C@@]1(CO)C(=O)O | 0.41% (inactive)
7 | O=c1oc2c(CN3CCCCC3)c(O)ccc2c2c1CCCCC2 | -1.69% (inactive)
8 | Cn1c(CCC(=O)OCC(=O)NCc2ccccc2Cl)nc(=O)c2ccccc21 | 2.53% (inactive)
9 | COc1cc(C(=O)NNC(=O)c2ccc(S(=O)(=O)N3CCCCC3)cc2)cc(OC)c1OC | 0.06% (inactive)
10 | COc1ccccc1NC(=O)COC(=O)Cc1ccc(S(=O)(=O)N2CCCCC2)s1 | 0.2% (inactive)
11 | O=C(CN(c1cc(C(F)(F)F)ccc1Cl)S(=O)(=O)c1ccccc1)NCc1cccnc1 | 3.26% (inactive)
12 | COc1ccc(C(=O)CCc2ccccc2O)c(OC)c1 | 0.27% (inactive)
13 | COc1ccc(CNC(=O)c2c[nH]c3c(OC)cc(OC)cc3c2=O)cc1 | -1.89% (inactive)
14 | O=C(Nc1nccs1)C1CCN(S(=O)(=O)c2ccc(Cl)c(C(F)(F)F)c2)CC1 | -4.59% (inactive)
15 | CC1Cc2[nH][nH]c(=O)c2C(C2CCCC2)O1 (stereo not drawn) | 8.22% (inactive)
16 | NC(=S)Nc1c(Cl)cccc1Cl | -3.54% (inactive)
17 | Cc1cccc(CS(=O)(=O)c2ncc(Cl)c(C(=O)Nc3ccc(F)cc3)n2)c1 | 53.6% (active)
18 | COc1ccc(/C=C/C(=O)NC(=S)N2CCCC(C(N)=O)C2)cc1 (stereo not drawn) | -2.44% (inactive)
19 | CC(=O)N[C@H]1[C@H]([C@H](O)[C@H](O)CO)OC(C(=O)O)=C[C@@H]1O | 1.93% (inactive)
20 | CC(=O)Oc1ccc(N(C(C)=O)S(=O)(=O)c2ccc3ccccc3c2)cc1Br | 6.52% (inactive)
21 | O=C(NNC(=O)c1ccc(Cl)nc1)c1ccc(Br)cc1 | -5.62% (inactive)
22 | CC(C)c1ccc2oc(=O)cc(CN3CCN(Cc4ccccc4)CC3)c2c1 | -1.39% (inactive)
23 | CC(/C=C/c1ccccc1)=N\NC(=O)C1CC1(C)c1ccccc1 (stereo not drawn) | -4.04% (inactive)
24 | CC(NC(=O)Nc1cccc([N+](=O)[O-])c1)c1ccc2c(c1)OCO2 (stereo not drawn) | 8.55% (inactive)

Row | Structure (SMILES) | inhibition
25 | Cc1ccc(NC(=O)Cn2c(C)csc2=O)cc1 | 0% (inactive)
26 | NC(=O)C1CCN(C(=O)CC2C(=O)NCCN2Cc2cccc(Oc3ccccc3)c2)CC1 (stereo not drawn) | 4.81% (inactive)
27 | O=C(CCCOc1ccccc1)NCc1ccco1 | -2.47% (inactive)
28 | Cc1ccc(C(=O)CSc2nc3ccccc3c(=O)n2N)o1 | -5.64% (inactive)
29 | CCN(c1ccc2c(c1)OCO2)S(=O)(=O)c1cc(Br)cc2c1N(C(=O)C1CC1)CC2 | -5.83% (inactive)
30 | CSc1ccc(CN2CCC2(C)C(=O)NCc2ccccc2Br)cc1 (stereo not drawn) | -5.69% (inactive)
31 | CC1CCCN(CC(=O)Nc2cc(Cl)ccc2Oc2ccccc2)C1 (stereo not drawn) | -6.16% (inactive)
32 | Cc1cc2c(cc1S(=O)(=O)NCc1ccc(Cl)cc1)OCC(=O)N2 | 5.73% (inactive)
33 | c1ccc(CC2CCN(c3nc4ccccc4n4cnnc34)CC2)cc1 | -9.78% (inactive)
34 | Cc1ccc(NC(=O)c2ccc(Cl)nc2)cc1S(=O)(=O)N1CCOCC1 | -3.8% (inactive)
35 | CCOc1ccccc1NC(=O)CCc1nnc2ccc(NCc3ccco3)nn12 | 16.7% (inactive)
36 | C/C(=C\c1ccccc1)C1NC(=O)c2c(sc3c2CCCC3)N1 (stereo not drawn) | -8.89% (inactive)
37 | Cc1ccc(NC(=O)c2cc(-c3ccc(C)o3)nc3ccccc23)nc1 | 29% (active)
38 | CSc1nnc(NC(=O)c2nc(S(=O)(=O)Cc3ccc(C)cc3)ncc2Cl)s1 | 32.5% (active)
39 | Cc1cccc(C)c1NC(=O)C(Cl)C(=O)c1ccccc1 (stereo not drawn) | 38.3% (active)
40 | Cc1[nH]c(=O)c(C(=O)/C=C/c2ccccc2)c2c1CCCC2 | 32.6% (active)
41 | COc1ccc(C(C(=O)NCc2ccccc2)N(Cc2cccs2)C(=O)c2cnccn2)cc1 (stereo not drawn) | -0.58% (inactive)
42 | Nn1c(SCc2ccccc2)nnc1C1CCCCC1 | 7.84% (inactive)
43 | N#Cc1ccc(-c2nc3c(Cl)cc(C(F)(F)F)cn3c2Cc2ccccc2C(F)(F)F)cc1 | 0.66% (inactive)
44 | CSCCC(C(=O)NC(C)(C)C)n1c(-c2ccccc2)nc2ccccc21 (stereo not drawn) | -13.8% (inactive)
45 | O=C(NC1CCCCCCC1)c1cccs1 | -5.96% (inactive)
46 | COc1cc(CNCCN(C)C)ccc1OCc1c(F)cccc1Cl | 11.6% (inactive)
47 | Cc1cc(C)n(CC(O)COc2ccc(C(C)(C)C)cc2)n1 (stereo not drawn) | -1.93% (inactive)
48 | Nn1c(SCC(=O)NC2CCCc3ccccc32)nnc1C1CC1 (stereo not drawn) | 10.4% (inactive)

Row | Structure (SMILES) | inhibition
49 | O=C(Nc1ccccc1C(F)(F)F)N1CCCC1c1cccnc1 (stereo not drawn) | 11.2% (inactive)
50 | COc1cccc2cc(C(C)N(CCCN3CCOCC3)C(=O)Nc3ccc(Cl)cc3)oc12 (stereo not drawn) | 7.7% (inactive)
51 | Cc1ccc2nc(-c3ccco3)c(Cc3cccc(Cl)c3)n2c1 | 32.1% (active)
52 | O=C(COc1ccc(S(=O)(=O)N2CCCCC2)cc1)NCc1ccccn1 | -0.42% (inactive)
53 | Cc1c(CCOC(=O)CC23CC4CC(CC(C)(C4)C2)C3)sc[n+]1Cc1ccc([N+](=O)[O-])cc1 | 19% (inactive) and 24.3% (active)
54 | COC(=O)[C@@H]1C[C@@]2(O)[C@H](O)[C@H](O)[C@H](O)C[C@H]2N1Cc1ccc(C(C)(C)C)cc1 | 6.53% (inactive)
55 | O=C(NCC(=O)N(Cc1cccs1)C(C(=O)NC1CCCCC1)c1ccco1)c1cccs1 (stereo not drawn) | -12.1% (inactive)
56 | CC(=O)c1ccc(N=C2SCCCN2C(=O)C2CCCCC2)cc1 | -0.57% (inactive)
57 | O=C(Nc1ccc(S(=O)(=O)N2CCOCC2)cc1)C1CCN(S(=O)(=O)c2ccc(Cl)cc2)CC1 | -0.02% (inactive)
58 | CCN(CC)CCN(C(=O)c1ccc2c(c1)CCCC2)c1nc2c(OC)cccc2s1 | 25% (active)
59 | COc1ccccc1/C=C/C(=O)NC1CC2CCC1C2 (stereo not drawn) | -5.4% (inactive)
60 | O=C(NNS(=O)(=O)c1ccc(F)cc1)c1cnccn1 | -1.88% (inactive)
61 | COC(C[C@@H]1O[C@@H]1C(=O)[C@H](C)OCc1ccccc1)OC | -0.78% (inactive)
62 | FC(F)(F)C1CCCN(c2nsc3ccccc23)C1 (stereo not drawn) | 28.5% (active)
63 | COC(=O)CCCC1=CC2=C(c3ccccc3)C(=O)C(C)(OC(=O)C3CCCC3)C(=O)C2=CN1c1ccc(OC)cc1 (stereo not drawn) | 3.52% (inactive)
64 | O=C(/C=C/c1ccccc1)c1ccoc1 | 23% (active)
65 | Fc1ccc(CNCc2ccc(Br)cc2)cc1 | 3.28% (inactive)
66 | COc1ccc(-n2cc(CNC3CCOCC3)c(-c3cccc(F)c3)n2)cc1 | 24.7% (active)
67 | Cc1cc(C)cc(OCC(=O)NCc2cc(C)nc3ccccc23)c1 | 0.84% (inactive)
68 | O=S(=O)(/C=C/c1ccccc1)N1CCNCC1 | -10.8% (inactive)
69 | CCCCCCNC(=O)O[C@H]1CN(C(=O)OC(C)C)N(C(=O)OC(C)C)[C@@H]2CN(S(=O)(=O)c3ccc(C)cc3)C[C@]12O | -9.24% (inactive)
70 | O=C(NCc1ccccc1Cl)c1csc([C@@H]2O[C@H](CO)[C@@H](O)[C@H]2O)n1 | -7.69% (inactive)
71 | Cc1ccc(C(=O)NC(=S)NCc2cccnc2)cc1 | 2.77% (inactive)
72 | CCCc1nc2ccccc2n1C(C)C(=O)NC(C)(C)C (stereo not drawn) | 5.62% (inactive)

Row | Structure (SMILES) | inhibition
73 | Cc1ccc(NC(=O)CCC(=O)c2ccc(Br)cc2)cc1 | 4.03% (inactive)
74 | CCOC(=O)/C(=C\c1ccc([N+](=O)[O-])cc1)C(=O)c1cc(C(C)=O)c(Nc2ccccc2)s1 | -2.52% (inactive)
75 | CC1Cc2ccccc2N1CC(=O)Nc1ccc(S(N)(=O)=O)cc1 (stereo not drawn) | 26.1% (active)
76 | N#CCOc1ccc(C2=NO[C@@H]3[C@@H]4C[C@@H]([C@H]5C(=O)N(c6ccc7c(c6)OCO7)C(=O)[C@@H]45)[C@H]23)cc1 | -3.78% (inactive)
77 | Cc1cccc(C)c1NC(=O)C(c1ccc(C(F)(F)F)cc1)n1c(=O)c(-c2ccco2)nc2ccccc21 (stereo not drawn) | 74.7% (active)
78 | Cc1noc(C)c1COc1ccccc1C(=O)N(C)CC(=O)Nc1cccc(F)c1 | 8.24% (inactive)
79 | Cc1ccc2cc3cc(C(=O)N4CCCCCC4)oc3nc2c1 | 0.91% (inactive)
80 | C=CCC[C@H](CCCCC)OC(=O)/C=C/[C@H](O)[C@@H](O)C[C@@H](O)CC=C | -7.52% (inactive)
81 | CCNC(=O)CC1C(=O)N(c2ccc(OC)cc2)C(=S)N1CCc1ccncc1 (stereo not drawn) | 2.72% (inactive)
82 | Cc1nc(-c2ccccc2)sc1C(=O)/C=C/c1ccccc1 | 36% (active)
83 | Cc1ccc(S(=O)(=O)N(C)C)cc1NC(=O)c1n[nH]c(=O)c2ccccc12 | 5.24% (inactive)
84 | CCOc1cc(S(=O)(=O)NCc2ccc3c(c2)OCO3)ccc1F | -2.91% (inactive)
85 | COc1ccc(NC(=O)ON=C2c3ccccc3-c3ccccc32)cc1 | -4.58% (inactive)
86 | O=C(/C=C/c1ccc(Cl)c([N+](=O)[O-])c1)c1ccc(O)cc1 | 67.9% (active)
87 | S=C(Nc1ccc(Br)cc1Cl)N1CCC2(CC1)OCCO2 | -3.87% (inactive)
88 | Cc1ccc2c(c1)N(CC(=O)N1CCCc3ccccc31)C(=O)C(C)O2 (stereo not drawn) | 5.29% (inactive)
89 | Cc1ccc(NC(=S)N2CCN(c3ncccn3)CC2)cc1C | 5.22% (inactive)
90 | COC(=O)C1=C(C)NC2=C(C(=O)c3ccccc32)C1c1ccc(-c2ccc(C(=O)O)cc2)o1 (stereo not drawn) | 17.7% (inactive)
91 | Cc1ccn2c(=O)nc(SCC(=O)NCc3ccc4c(c3)OCO4)nc2c1 | -8.67% (inactive)
92 | CC(=O)Nc1ccc(C=CC(=O)c2ccc([N+](=O)[O-])cc2)cc1 | 27.1% (active)
93 | O=C(CNC(=O)C12CC3CC(CC(C3)C1)C2)OCC(=O)N1CCCCC1 | -6.36% (inactive)
